Sampled rows, rich in hits. Any-hit rate of the full collection: about 27%.
CYP2C19 inh – human CYP2C19 inhibition | P33261 | CYP2C19 Supersomes, luciferin-H EGE luminescence, 30 min | inhibition, % at 5 µM | 21% of 96,000 active | AID 778;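 active means CYP2C19 inhibition above a set limit at 5 µM in the primary screen, cut at about 50% in these data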;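 further: plate controls were negative control wells for no effect and 2.5 mM tranylcypromine positive control for full effect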
CYP2C9 inh – inhibitors of human CYP2C9. 20% of 96,000 active. AID 777. P11712. CYP2C9 Supersomes, luciferin-H conversion, luminescence. inhibition, % at 5 µM;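 active means blocking of liver enzyme CYP2C9 beyond about 50% at 5 µM, limit read from the data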
CYP2C9 activ – CYP2C9 (human) activation. AID 1024. activation factor at 5 µM. 1.4% of 96,000 active. recombinant CYP2C9, luciferin-H conversion, luminescence; hits give high values; factor 1 = untreated enzyme, 0 = blocked;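 active means activation factor of 2 or more for CYP2C9 at a 5 µM dose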;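 further: 0 = sulfaphenazole-blocked wells and 1 = vehicle-only wells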
CYP2C19 activ – activators of human cytochrome P450 2C19; 96,000 tested, under 10 active; activation factor at 5 µM; recombinant CYP2C19, luciferin-H EGE luminescence; hits give high values; 0 = fully inhibited enzyme, 1 = untreated enzyme; AID 1025;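 active means activation factor of at least 2 at 5 µM in the primary screen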;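 further: 0 = wells with 2.5 mM tranylcypromine and 1 = vehicle-only wells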
Cav32 inh – human Cav3.2 channel inhibition, primary screen. O95180. Cav3.2-expressing cells, Fluo-4 calcium fluorescence FDSS; hits give low values. B-score at 10 µM. 4% of 100,000 active;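 active means single-dose well whose peak fluorescence ratio is a statistical outlier from its plate by either plate-standardised score or position-corrected B-score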
* = called active by the depositor; x = not tested or not shown.

SMILES	CYP2C19 inh	CYP2C9 inh	CYP2C9 activ	CYP2C19 activ	Cav32 inh
O=C(Sc1nnc(-c2ccccc2)o1)N1c2ccccc2Sc2ccccc21	x	x	x	x	-0.595
CCOC(=O)c1cccc(Nc2ncnc3ccccc23)c1	x	x	x	x	7.32e-05
O=C(COc1ccc(S(=O)(=O)N2CCOCC2)cc1)Nc1ccc2c(c1)OCCO2	-0.9	23.9	0.8	1	0.65
CC(=O)c1c(C)[nH]c(C(=O)NCc2cccs2)c1C	8.4	13.1	0.9	0.9	0.186
O=C1CCNc2cc3ccccc3cc21	51.6*	24.4	0.8	0.5	0.487
O=C(O)COc1ccccc1C1C2C(=O)N(c3ccccc3)C(=O)C2ON1c1ccccc1 (stereo unspecified)	20.1	38.1	0.6	0.8	0.038
COCCNC(=O)NC(=O)COC(=O)c1cc([N+](=O)[O-])ccc1Sc1nc(C)cs1	4.1	21.3	0.8	1	0.493
NC(=O)N1CCN(C(=O)c2ccco2)CC1	-22.8	-35.4	1.4	1.2	0.215
Cn1cccc1Cc1nnc(SCC(=O)Nc2ccc3c(c2)OCCO3)n1CCc1ccccc1	48.1	38.1	0.6	0.5	-10.7*
COc1ccc(Cl)cc1N1Cc2ccccc2C1	14.3	27.0	0.7	0.9	0.718
O=C(Nc1ccccc1F)N(CCCN1CCOCC1)Cc1cc2cc3c(cc2[nH]c1=O)OCCO3	90.4*	52.4*	0.5	0.1	0.427
O=C(CN(Cc1ccco1)C(=O)CNS(=O)(=O)c1ccc(Cl)cc1)NC1CCCCC1	19.5	1.9	1	0.8	-4.84*
CC1CN(S(=O)(=O)c2ccc(C(=O)Nc3nnc(-c4ccc5c(c4)CCCC5)o3)cc2)CC(C)O1 (stereo unspecified)	2.1	41.6	0.6	1	-8.4*
Cc1ccc(NC(=O)c2ccc(Cn3cc(Br)cn3)o2)cc1	x	x	x	x	-3.83
Cc1cc(C)nc(N2CCCC(C(=O)Nc3cc(F)ccc3C)C2)n1 (stereo unspecified)	64.7*	-25.8	1.3	0.4	x
CC(C)(C)NC(=O)CSc1nc(O)cc(=O)n1-c1ccccc1	9.1	43.6	0.6	0.9	-0.832
CCOC(=O)c1nn(-c2cccc(Cl)c2)c(C)c1C(C)=O	100.3*	63.9*	0.4	0	0.785
CCOc1cc(CN2CCN(C(=O)c3ccco3)CC2)ccc1OC	2.8	-14.0	1.1	1	0.763
COc1ccccc1NC(=O)Cn1nnc(-c2ccccc2NC(=O)c2cc3ccccc3oc2=O)n1	-4.4	23.9	0.8	1	0.286
Cc1ccc(NC(=O)CSc2nnc(Cc3cccn3C)n2-c2ccc(F)cc2)c(C)c1	21.5	67.9*	0.3	0.8	-10.2*
COc1ccc(/C=N/n2cnnc2SCCO)cc1OC	17.0	18.0	0.8	0.8	-0.36
CCOC(=O)CNc1nc(C(C)(C)C)nc2c1nnn2Cc1ccccc1Cl	7.7	10.2	0.9	0.9	-1.68
CS(=O)(=O)N(CC(=O)Nc1ccccc1C(=O)NCc1ccco1)c1ccc2c(c1)OCCO2	37.1	91.1*	0.1	0.6	-0.0102
O=C(CSc1nnc(Cc2ccccc2)n1-c1ccc(Cl)cc1)N1CCOCC1	7.7	0.8	1	0.9	-0.766
Cc1cc(NC(=O)CCC(=O)N(CC(=O)NC2CCCC2)Cc2ccc(F)cc2)no1	12.0	19.0	0.8	0.9	0.161
SMILES	CYP2C19 inh	CYP2C9 inh	CYP2C9 activ	CYP2C19 activ	Cav32 inh
CC(C)(CNC(=O)c1cccs1)CNC(=O)c1cccs1	57.9*	86.2*	0.1	0.4	-0.439
O=C1c2oc3ccc(Cl)cc3c(=O)c2C(c2cccc(Br)c2)N1CCO (stereo unspecified)	50.0*	34.1	0.7	0.5	-4.11
CS(=O)(=O)N1CCC(C(=O)NCc2ccncc2)CC1	15.6	59.4*	0.4	0.8	0.284
C=CCN1C(=O)CSc2ccc(C(=O)NCc3ccco3)cc21	7.5	4.0	1	0.9	-0.0251
Cc1onc(-c2ccccc2)c1C(=O)N1CCc2ccccc21	90.3*	40.8	0.6	0.1	-1.06
Cn1c2ccccc2c2nnc(SC3CCOC3=O)nc21 (stereo unspecified)	-3.4	-10.5	1.1	1	0.275
CC(C1CC1)N(C(=O)c1ccccc1O)c1ccccc1 (stereo unspecified)	80.2*	40.9	0.6	0.2	-0.124
CCOC(=O)Nc1ccc(NS(=O)(=O)c2ccc(C)cc2)cc1	99.1*	95.9*	0	0	-0.586
CCC(C)NC(=O)CSc1nc2ccsc2c(=O)n1-c1ccc(OC)cc1 (stereo unspecified)	2.9	7.4	0.9	1	0.346
CC(C)CN1CCC(C(=O)NCC2CCCO2)CC1 (stereo unspecified)	x	x	x	x	0.503
Cc1cc(C)cc(OCC(=O)Nc2ccc(N3CCCC3)cc2)c1	-7.0	-19.7	1.2	1.1	-1.64
O=C(CN1CCN(c2ccccn2)CC1)N(c1ccccc1)c1ccc2ccccc2c1	56.1*	51.1*	0.5	0.4	-6.34*
CCOC(=O)/C(C#N)=C\c1ccc(CC)s1	12.7	17.7	0.8	0.9	-0.088
CCOC(=O)C1=C(N)Oc2cc(C)[nH]c(=O)c2C1c1ccncc1 (stereo unspecified)	74.6*	74.3*	0.3	0.3	0.25
O=C(Nc1ccc(Cl)cc1C(=O)NCCN1CCOCC1)c1ccco1	35.7	68.1*	0.3	0.6	-0.302
CCOC(=O)c1[nH]c2ccc(OC)cc2c1NC(=O)CCN1CCCC(C)C1 (stereo unspecified)	-7.6	-2.5	1	1.1	-0.00796
COc1ccc2[nH]c(C)c(CCN3C(=O)OC(C)(C)C3(C)O)c2c1 (stereo unspecified)	99.1*	85.5*	0.1	0	0.0166
Cc1ccsc1C1Nc2ccc3ncccc3c2C2=C1C(=O)CCC2 (stereo unspecified)	89.9*	84.8*	0.2	0.1	-0.177
COc1ccccc1N(C)S(=O)(=O)c1ccc(C(=O)OCC(=O)NCc2ccco2)cc1	35.0	87.7*	0.1	0.7	-1.23
CC(C(=O)NC1CCCC1)N(Cc1ccc2c(c1)OCO2)C(=O)c1snc(C(N)=O)c1N (stereo unspecified)	99.4*	81.8*	0.2	0	0.135
O=C(NCCSc1c[nH]c2ccccc12)c1ccc2c(c1)OCO2	x	x	x	x	-3.56
CC(=O)N=C1SC2CS(=O)(=O)CC2N1c1cccc(Cl)c1Cl (stereo unspecified)	11.1	66.5*	0.3	0.9	0.234
Cc1[nH]c2ccccc2c1SCCNC(=O)c1ccc(Br)o1	x	x	x	x	-4.14*
COc1ccc(OC)c(S(=O)(=O)n2nc(C)cc2C)c1	68.1*	14.3	0.9	0.3	-0.0258
O=C(C1=C[C@H](C2CC2)C[C@H](OCc2ccc(CO)cc2)O1)N1CCOCC1	x	x	x	x	0.000818
Cn1c(SCc2cccnc2)nc2cccnc21	20.4	14.8	0.9	0.8	-0.601
Cc1ccc(C(C#N)c2ccc3c(C(F)(F)F)cc(C(F)(F)F)nc3n2)cc1 (stereo unspecified)	24.5	83.9*	0.2	0.8	-0.942
